Each structure is given as a SMILES string. Results filed as inconclusive are left out. Calls of active or inactive are those of the source. Calls come from the whole dose curve.
% is set by controls: 0 for no effect and ±100 for the full control effect.
Note: nearly all actives have a fitted effect of over 35% in size.

System in one assay: not listed separately
Briefly: Nuclear factor erythroid 2-related factor 2/antioxidant responsive element (Nrf2/ARE) small molecule agonists: luciferase reporter gene qHTS assay in human keratinocytes (AID 1919969). Note: potency is the fitted concentration of half-maximal effect. As to conditions: KeratinoSens HaCaT ARE-luciferase, luminescence, 24 h; series mostly up to 92.4 µM; activity, positive = activation: at the top concentration.
For `O=CN(CCO)CCO`, the “activity, positive = activation” value was -3.88% (inactive). As for `CCN(C(=O)N(CC)c1ccccc1)c1ccccc1`, the “activity, positive = activation” value was -8.05% (inactive). For the compound `CCC(CC)CO`, the “activity, positive = activation” value was 1.92% (inactive). On the same count and under the same terms, next, `CC/C=C\CC/C=C/CO`: -16.9% (inactive); `CC(CSC(=O)c1ccccc1)C(=O)N1C[C@@H](Sc2ccccc2)C[C@H]1C(=O)O` (stereo not given in full): -3.94% [at 19 µM] (inactive). The same measure, in the same setting: then `Cc1ccccc1N=C(N)Nc1ccccc1C`, with 3.03% (inactive). As for `C1C2OC2C2C1C1CC2C2OC12` (stereo not given), the “activity, positive = activation” value is -4.79% (inactive).

In the case of `CC[N+](CC)(CC)CCOC(=O)C(C1CCCC1)C1CCCC1`, the “activity, positive = activation” value was -3.27% [at 42.5 µM] (inactive). Turning to `O=C1CCCCCCCCCCCC(=O)OCCO1`, the “activity, positive = activation” value is 3.32% (inactive). On the same count and under the same terms, next, `CCCCOC(=O)CCCCC(=O)OCCCC`: 1.96% (inactive). For the compound `c1cc[c]([Bi]([c]2ccccc2)[c]2ccccc2)cc1`, the Potency is 4.86 µM (active). For `C=C[Si](OC)(OC)OC`, the “activity, positive = activation” value is -6.07% (inactive). On to `CC(CC=O)CCCC(C)(C)O` (stereo not given), for which the “activity, positive = activation” value was 0.542% (inactive). `CCOC(=O)C1=NN(c2ccccc2)C(=O)C1`: the “activity, positive = activation” value was 3.12% (inactive). On to `Cc1c(Cl)cccc1Cl`, for which the “activity, positive = activation” value is 6.27% (inactive). `O=C1c2cccc3c2[C@H](CCC3)CN1[C@@H]1CN2CCC1CC2`: the “activity, positive = activation” value was -9.21% [at 42.5 µM] (inactive).

Regarding `CCCCC(CC)COC(=O)c1ccccc1` (stereo not given), the “activity, positive = activation” value was 1.63% (inactive). On to `CN(C)CCOC(=O)C(c1ccccc1)C1(O)CCCC1` (stereo not given), for which the “activity, positive = activation” value is -2.06% [at 42.5 µM] (inactive).

As for `CCN1CCC[C@H]1CNC(=O)c1c(OC)ccc(Br)c1OC`, the “activity, positive = activation” value is -4.07% [at 42.5 µM] (inactive).

`CCCCCCCCCCCCCCCC(=O)OCC`: the “activity, positive = activation” value is -23% (inactive).

In another assay the target is Gonadotropin-releasing hormone receptor (Homo sapiens) (UniProt P30968). Nature of the assay: Human gonadotropin-releasing hormone receptor (GnRHR) small molecule agonists, calcium flux assay in GnRHR-HEK293 cells (AID 1920063). As to conditions: calcium flux fluorescence, agonist mode; series mostly up to 57.6 µM; activity change: at the top concentration. The essentials: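 Calcium-dye fluorescence, Ex/Em=480/540, recorded every 1 sec over 3 min after compound addition to GnRHR-HEK293 cells. Cells had been seeded 18 hours earlier and dye-loaded for 1 hour at 37 C. Fifteen concentrations, triplicates.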
Chain of Gonadotropin-releasing hormone receptor (Homo sapiens) (P30968 whole entry, looked up): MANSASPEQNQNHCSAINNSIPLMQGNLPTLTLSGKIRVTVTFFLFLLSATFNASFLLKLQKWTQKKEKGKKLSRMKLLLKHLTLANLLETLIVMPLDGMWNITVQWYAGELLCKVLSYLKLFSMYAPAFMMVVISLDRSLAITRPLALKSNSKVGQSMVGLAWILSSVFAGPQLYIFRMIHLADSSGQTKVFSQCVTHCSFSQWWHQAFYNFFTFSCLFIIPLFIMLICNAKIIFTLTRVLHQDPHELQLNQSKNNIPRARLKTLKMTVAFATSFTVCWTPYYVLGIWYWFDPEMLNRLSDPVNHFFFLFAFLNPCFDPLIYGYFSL
Regarding `O=C=NCC1CCCC(CN=C=O)C1` (stereo not given), the “activity change” value was 1.3% (inactive).

With `CC(CCO)CCCC(C)(C)O` (stereo not given), the “activity change” value is -0.314% (inactive).

Take `Cc1ccc2ccc3cccc4ccc1c2c34`: the “activity change” value is 1.4% (inactive). On to `CCOc1ccc(NS(=O)(=O)c2ccc(N)cc2)nn1`, for which the “activity change” value was 2.76% [at 26.4 µM, stronger effect = higher value] (inactive). On the same count and under the same terms, then `COC(=O)c1cc(Cl)cc(Cl)c1`, with 1.33% (inactive); and `Oc1cc2ccccc2c2ccccc12`, with -0.42% (inactive). `Cc1ccc(-c2ncc(Cl)cc2-c2ccc(S(C)(=O)=O)cc2)cn1`: the “activity change” value is 2.49% [at 26.4 µM, stronger effect = higher value] (inactive). Regarding `Cc1[nH]c(C)c(Cl)c(=O)c1Cl`, the activity change was -0.0007% [at 11.8 µM, stronger effect = higher value] (inactive).

In the case of `CCCNCCC`, the “activity change” value is -0.123% (inactive). Still for that read-out and setting: then `COc1cc(N)ccc1C`, with 1.61% (inactive). On to `Cc1ccc2c(c1)CCCN2`, for which the “activity change” value was -0.462% (inactive). As for `NCCCCCCNCCCCCCN`, the “activity change” value was 1.97% (inactive). For the compound `CC(C)(C)C1CCCCC1=O` (stereo not given), the “activity change” value is 2.42% (inactive). `CN(C)CCOCCO`: the “activity change” value was 0.318% (inactive).

`CC1(C)CC(O)CC(C)(C)N1[O]`: the “activity change” value is -0.195% (inactive). Still for that read-out and setting: next, `C=CCCCCCCCCCCCCCC`: 0.565% [at 11.8 µM, stronger effect = higher value] (inactive); `CCN1C=CN(C)C1C` (stereo not given): 1.49% (inactive).

For the compound `CC[N+](C)(CC)CCOC(=O)C1c2ccccc2Oc2ccccc21`, the “activity change” value is -0.193% [at 26.4 µM, stronger effect = higher value] (inactive). Regarding `NCCCN(CCO)CCO`, the “activity change” value was 4.89% (inactive). Same read-out and setting: next, `O=Cc1cc(O)ccc1Br`: 6.98% (inactive); `O=CN(CCO)CCO`: 0.553% (inactive); `CCN(C(=O)N(CC)c1ccccc1)c1ccccc1`: 4.92% (inactive). Same read-out and setting: next, `CCC(CC)CO`: -1.1% (inactive); `CC/C=C\CC/C=C/CO`: -0.115% (inactive). For the compound `CC(CSC(=O)c1ccccc1)C(=O)N1C[C@@H](Sc2ccccc2)C[C@H]1C(=O)O` (stereo not given in full), the activity change is -1.85% [at 11.8 µM, stronger effect = higher value] (inactive).

For the compound `Cc1ccccc1N=C(N)Nc1ccccc1C`, the “activity change” value is 6.83% (inactive).

On to `C1C2OC2C2C1C1CC2C2OC12` (stereo not given), for which the “activity change” value was 2.04% (inactive).

Consider `CC[N+](CC)(CC)CCOC(=O)C(C1CCCC1)C1CCCC1`, for which the “activity change” value is 1.41% [at 26.4 µM, stronger effect = higher value] (inactive). With `O=C1CCCCCCCCCCCC(=O)OCCO1`, the “activity change” value is 19.7% (inactive).

Turning to `CCCCOC(=O)CCCCC(=O)OCCCC`, the “activity change” value was 8.74% (inactive). Regarding `c1cc[c]([Bi]([c]2ccccc2)[c]2ccccc2)cc1`, the “activity change” value is -0.0579% (inactive).

Consider `C=C[Si](OC)(OC)OC`, for which the “activity change” value is -0.339% (inactive). `CC(CC=O)CCCC(C)(C)O` (stereo not given): the “activity change” value was -0.161% (inactive). As to `CCOC(=O)C1=NN(c2ccccc2)C(=O)C1`, the “activity change” value is -0.047% (inactive). For the compound `Cc1c(Cl)cccc1Cl`, the “activity change” value was -0.0262% (inactive). For the compound `O=C1c2cccc3c2[C@H](CCC3)CN1[C@@H]1CN2CCC1CC2`, the “activity change” value is -1.5% [at 26.4 µM, stronger effect = higher value] (inactive). On to `CCCCC(CC)COC(=O)c1ccccc1` (stereo not given), for which the “activity change” value is -0.0025% (inactive). On to `CN(C)CCOC(=O)C(c1ccccc1)C1(O)CCCC1` (stereo not given), for which the “activity change” value is -0.452% [at 26.4 µM, stronger effect = higher value] (inactive).

With `CCN1CCC[C@H]1CNC(=O)c1c(OC)ccc(Br)c1OC`, the “activity change” value was 0.349% [at 26.4 µM, stronger effect = higher value] (inactive).

`CCCCCCCCCCCCCCCC(=O)OCC`: the “activity change” value was 0.214% (inactive).

The values are drawn from PubChem BioAssay (Tox21).
